The campaign covered roughly 2,400 compounds. About 1,400 (58%) were called active.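 How the source made its calls: active means inhibition of 30% or more at any tested dose; inconclusive means primary hits over the limit that were never retested; inactive means the rest.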 The set was probably picked from earlier hits. The list shows a part of the results.

This assay can be described thus: ADP Hunter readout inhibition without MgcRacGAP – biochemical, coupled enzyme counter-screen, artefact control for MgcRacGAP inhibitor project, dose response (AID 624351).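 Further: signal is the ADP detection kit reading of free GDP without any GAP enzyme.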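 On inhibition: 0% = median positive control wells and 100% = median negative control wells.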 The following applies: fluorescence, no MgcRacGAP; series mostly up to 80 µM. In general terms: Counterscreens check selectivity or assay interference.
In general, IC50 refers to the concentration at which inhibition is half-maximal. Take `Cc1ncc(CO)c(/C=N/Nc2ccc(C(F)(F)F)cn2)c1O`: the IC50 result was “inactive”.
On the same count and under the same terms, the same measure for `COc1cccc(NS(=O)(=O)c2ccc3c(c2)C2C=CCC2C(c2ccc(C(=O)O)cc2)N3)c1` (stereo not given): “inactive”; for `CCn1c(=O)c(C(=O)CN(C)Cc2cccc(OC)c2OC)c(N)n(Cc2ccccc2)c1=O`: “inactive”; for `CCOCCCn1c(=O)c2ccccc2n2c(=S)[nH]nc12`: 16.1 µM (active).
Same read-out and setting: the same measure for `CC1C(=O)NN=C1C(=O)N/N=C\c1ccc(O)cc1O` (stereo not given): 37.7 µM (active); for `COc1ccc(Cc2nnc(NC(=O)Cc3cccs3)s2)cc1`: “inactive”.
Take `Cc1ccc(-n2sc3cc(F)ccc3c2=O)c(C)c1`: the IC50 result is “inactive”.
On the same count and under the same terms, the same measure for `COc1ccc(OCC(O)CN2CCCC2)cc1` (stereo not given): “inactive”; for `CN(C)c1nc(=NCc2cccs2)ss1`: “inactive”; for `Nc1ccc2[nH]c(=S)[nH]c2c1`: 21 µM (active).
For the compound `O=C(N/N=C/c1ccc(O)cc1)NC12CC3CC(CC(C3)C1)C2`, the IC50 was 53 µM (active).
On to `Cn1c(=O)c2c([nH]c(=S)n2CCCc2ccccc2)n(C)c1=O`, for which the IC50 was 11.4 µM (active).
As to `Fc1ccc(CNc2ccc(N3CCN(Cc4ccccc4)CC3)cc2)cc1`, the IC50 was 12.3 µM (active).
For the compound `COc1cc(/C=N/n2c(-c3cc(C)[nH]n3)n[nH]c2=S)cc(OC)c1O`, the IC50 was 55.6 µM (active).
Still for that read-out and setting: for `CC1=NN(c2ccc(Cl)c(C(=O)O)c2)C(=O)/C1=C/c1ccc(-c2ccccc2[N+](=O)[O-])o1` the value was “inactive”; for `Cc1[nH]ccc2c1[nH]c1cc(=O)ccc12`, 61.9 µM (active); for `CCOc1c(C=C(C#N)C#N)c2ccccc2n1CC`, “inactive”.
Take `Cc1[nH]nc(-c2ccc(O)cc2O)c1Oc1ccccc1`: the IC50 is 34.3 µM (active).
Turning to `COc1cccc(-c2cc(C(=O)N3CCN(c4ccc(F)cc4)CC3)no2)c1`, the IC50 result is “inactive”.
With `COc1cc(/C(C)=N\NC(=O)CSc2nc3ccccc3n2C)ccc1O`, the IC50 is 39.3 µM (active).
The same measure, in the same setting: the same measure for `CC(C)(C)N1C(=O)c2ccc(C(=O)Nc3ccc(O)cc3)cc2C1=O`: 29.7 µM (active).
Turning to `Cc1ccc(/C=[N+](\[O-])c2ccc(N(C)C)cc2)c2nsnc12`, the IC50 is 16.1 µM (active).
As for `CC(=O)Nc1ccc(NC(=O)C(C)OC(=O)COc2ccc(Nc3ccccc3)cc2)cc1` (stereo not given), the IC50 entry was “inactive”.
Still for that read-out and setting: for `Fc1ccc(CN2CCN(C(c3ccccc3)c3ccccc3)CC2)cc1` the value was “inactive”.
One may read the inhibition as the change of the read-out against control, counted positive when it falls.
For `c1cc2c(cc1CNc1ccc(N3CCOCC3)cc1)OCO2`, the IC50 is 4.31 µM (active).
The same measure, in the same setting: for `Cc1ccc(C(C2=C(O)CC(C)(C)CC2=O)C2C(=O)CC(C)(C)CC2=O)s1` (stereo not given) the value was “inactive”.
The same measure, in the same setting: for `CCOc1ccc(C2NC(=O)C(C#N)=C(S)N2c2cccc(C)c2)cc1OC` (stereo not given) the value was “inactive”; for `COc1cc(/C=C2\Oc3cc(O)ccc3C2=O)ccc1O`, 33.9 µM (active).
Still for that read-out and setting: the same measure for `CCN(CC)c1ccc(C(=C2C=CC(=[N+](CC)CC)C=C2)c2ccc(N(CC)CC)cc2)cc1`: 45.3 µM (active); for `COc1ccc2c(c1)-c1nc(N)sc1CC2`: 42.2 µM (active).
Turning to `CN1CCN(CCOCCOc2ccc(Br)cc2Cl)CC1`, the IC50 entry was “inactive”.
For the compound `CC(=O)OCCNc1cc(N2CCN(C)CC2)c2noc3c2c1C(=O)c1ccccc1-3`, the inhibition is -4.34% [at 10 µM] (inactive).
On to `Cc1cccc2c1c1ccc3c(c1n2C)C(=O)C=CC3=O`, for which the IC50 entry was “inactive”.
On to `COc1cc(/C=N/NC(=O)C2(O)c3ccccc3-c3ccccc32)ccc1O`, for which the IC50 is 45.5 µM (active).
Same read-out and setting: the same measure for `O=c1c(O)c(-c2ccc(O)c(O)c2)oc2cc(O)ccc12`: 52.8 µM (active).
In the case of `Clc1nc(NCc2cccnc2)nc(N2CCOCC2)n1`, the IC50 entry was “inactive”.
Same read-out and setting: for `COc1cc2nc(=S)n3[nH]c(CCn4nc(C)cc4C)nc3c2cc1OC` the value was 19.6 µM (active); for `CCOC(=O)C1(C)C=C(Nc2ccc(O)cc2)C(=O)N1c1ccc(O)cc1` (stereo not given), 19.6 µM (active).
On the same count and under the same terms, for `CCC(=Nc1ccc(N)cc1)C1=C(O)C(C(=O)OC)C(C)(C)CC1=O` (stereo not given) the value was 7.76 µM (active); for `CCN(CC)c1ccc(/C=N/N2CCOCC2)cc1`, 40.3 µM (active).
The same measure, in the same setting: the same measure for `O=C(c1ccc(Cl)c(S(=O)(=O)N2CCCCCC2)c1)N1CCN(c2ccc(O)cc2)CC1`: 34.3 µM (active).
Consider `Oc1ccc(/C=C/c2ccc3ccccc3n2)cc1`, for which the IC50 was 30.7 µM (active).
Still for that read-out and setting: the same measure for `COc1cc(/C=c2\sc3n(c2=O)CCCN=3)ccc1O`: 17.7 µM (active).
Same read-out and setting: for `COc1cc(/C=N/NC(=O)CNC(=O)c2cccs2)ccc1O` the value was 38.4 µM (active).
On the same count and under the same terms, the same measure for `COc1cccc(OC)c1OCCCN1CCOCC1`: “inactive”; for `CCN(CC)CC(=O)NN(Cc1ccccc1)c1ccccc1`: “inactive”; for `CCN(CC)c1ccc(/C=N/N2CCOCC2)c(O)c1`: 63.7 µM (active).
For `Cc1cc(NC(=O)c2sc3ccccc3c2O)no1`, the IC50 is 74.8 µM (active).
For `Nc1ccc2ccc(O)cc2c1`, the IC50 was 31.5 µM (active).
For the compound `CN=c1scc(C)n1/N=C/c1ccc(O)cc1O`, the IC50 was 10.1 µM (active).
In the case of `Cc1sc2nc(CN3CCOCC3)nc(N3CCOCC3)c2c1C`, the IC50 result is “inactive”.
Turning to `NS(=O)(=O)c1ccc(Nc2nc(-c3ccc(O)cc3O)cs2)cc1`, the IC50 was 48.8 µM (active).
Same read-out and setting: for `COC(=O)/C(=C/Nc1ccc(O)cc1)[N+](=O)[O-]` the value was 23.9 µM (active); for `COc1cc2nc(N3CCNCC3)nc(N)c2cc1OC`, “inactive”.
As to `N#Cc1ccc(OCC(=O)Nc2ccc(N3CCCC3)cc2)cc1`, the IC50 result is “inactive”.
The same measure, in the same setting: the same measure for `CN(C)CCNc1ccc(CO)c2sc3ccc(O)cc3c(=O)c12`: 35 µM (active).
On the same count and under the same terms, for `COc1ccc(NC2CCCN(C(=O)CCN3Cc4ccccc4C3=O)C2)cc1` (stereo not given) the value was 63 µM (active); for `C=CCNC(=O)CN1CCN(C(c2ccccc2)c2ccccc2)CC1`, “inactive”. With `CCOc1cc(C=NNC(=O)CCCC(=O)NN=Cc2ccc(O)c(OCC)c2)ccc1O`, the IC50 was 55.2 µM (active).
For the compound `CCOC(=O)C1=C(C)Nc2ccccc2S1`, the IC50 was 41.3 µM (active).
The same measure, in the same setting: for `CN(C)c1ccc(N=Cc2nc(-c3ccccc3)oc2OC(=O)c2cccc(Br)c2)cc1` the value was “inactive”; for `Cc1ccc(-c2ccc(/C=C3\C(=O)ON=C3c3ccccc3)o2)c([N+](=O)[O-])c1`, “inactive”; for `Cc1cc(OCCCN2CCN(Cc3ccccc3)CC2)ccc1[N+](=O)[O-]`, “inactive”.
Still for that read-out and setting: the same measure for `N#CCCN(CCC#N)c1nncs1`: “inactive”.
Take `COc1ccc2cc(C(=O)Nc3ccc(O)cc3)sc(=O)c2c1OC`: the concentration for half-maximal inhibition (IC50) is 24.8 µM (active).
On the same count and under the same terms, for `C=C1CC(C(=O)N/N=C/c2ccc(O)cc2)C1` the value was 45.9 µM (active); for `Cc1ccccc1C1=C/C(=C(\SS/C(C(=O)c2ccc(OCC(=O)O)c(Cl)c2Cl)=C2\C=C(c3ccccc3C)SS2)C(=O)c2ccc(OCC(=O)O)c(Cl)c2Cl)SS1`, “inactive”.
The same measure, in the same setting: for `O=[N+]([O-])c1cnc(Sc2ccncn2)c([N+](=O)[O-])c1` the value was “inactive”; for `COc1ccc(/C=N/Nc2cc(C)nc3c(C)cccc23)cc1`, “inactive”.
On to `Cc1cccc(N2C(S)=C(C#N)C(=O)NC2c2ccco2)c1` (stereo not given), for which the IC50 entry was “inactive”.
For `CCN1CCN(c2ccc(N=Cc3ccc(O)cc3O)cc2)CC1`, the IC50 is 38.2 µM (active).
Still for that read-out and setting: the same measure for `Cc1ccc(C)c(OCCCCN2CCCCC2)c1`: “inactive”; for `Nc1ccc(C(=O)N/N=C/c2ccc(N3CCOCC3)s2)cc1`: 19.5 µM (active); for `O=C1C(=Cc2cccc(O)c2O)SC(=S)N1CCCN1CCOCC1`: “inactive”.
Still for that read-out and setting: for `COc1ccc(/C=N/Nc2cc(C)nc3ccc(OC)cc23)c(OC)c1` the value was “inactive”.
Same read-out and setting: for `O=C(Nc1ccccc1)c1cccc(-c2nnc(-c3ccccc3)o2)c1` the value was “inactive”.
Take `C#CCOCCOCCOCCNc1nc(N2CCN(C(=O)C([C@@H](C)O)n3cc([C@@H](N)CCCCN)nn3)CC2)nc(N2CCN(C(=O)[C@H](CCCCN)n3cc(CN)nn3)CC2)n1` (stereo not given in full): the IC50 entry is “inactive”.
Regarding `COc1cc(CCNC2=CC(=O)c3ncccc3C2=O)ccc1O`, the IC50 was 70.9 µM (active).
Still for that read-out and setting: the same measure for `COc1cccc(CN2CCN(Cc3cc(OC)c(OC)c(OC)c3)CC2)c1OC`: “inactive”; for `CCc1ccccc1NC(=S)NCC1CCN(c2ccc(OC)cc2)C1` (stereo not given): 65.3 µM (active); for `CCN(CC)c1ccc(NC(=O)CN2C(=O)NC3(CCc4ccccc43)C2=O)cc1` (stereo not given): 83.2 µM (active).
Take `CC(C)COc1ccc(N)cc1OCC(C)C`: the IC50 is 46.2 µM (active).
On the same count and under the same terms, the same measure for `COC(=O)c1[nH]c2ccc(Cl)cc2c1NC(=O)Oc1ccccc1`: 18.5 µM (active); for `COc1cc(/C=N/N(C)c2ccccc2)ccc1O`: 17.3 µM (active).
The same measure, in the same setting: for `COc1cc2cc(-c3ccc(O)cc3O)nc(C)c2cc1OC` the value was 45.1 µM (active); for `COc1ccc(Nc2ccccc2)c(C)c1`, 37.4 µM (active).
Same read-out and setting: for `COc1cc(CN2CCN(c3ccccc3F)CC2)cc(OC)c1O` the value was “inactive”; for `COc1ccc(NCCC(O)c2ccc(Cl)cc2)cc1` (stereo not given), 28 µM (active); for `COc1ccc(NC(=O)Nc2ccc(N(C)C)cc2)cc1`, 21.9 µM (active).
On to `COCCNC(=O)CN(C(=O)Cn1nnc2ccccc21)c1ccc(C)cc1`, for which the IC50 result was “inactive”.
On the same count and under the same terms, for `O=c1ccn(-c2ccccc2)[nH]1` the value was 51.3 µM (active).
The same measure, in the same setting: the same measure for `O=c1c(-c2cccc(Cl)c2)c[nH]n1-c1ccccc1`: 52.1 µM (active); for `CC(C(=O)NC(=O)NC1CCCCC1)N1CCN(c2ccc(O)cc2)CC1` (stereo not given): 69.7 µM (active); for `NS(=O)(=O)c1ccc(Nc2nc(-c3ccc(O)cc3)cs2)cc1`: 20.9 µM (active).
In the case of `CCN(CC)c1ccc(CN2CCC(C(=O)NCc3ccc(C)cc3)CC2)cc1`, the IC50 result was “inactive”.
Regarding `Cc1cc(C)c(OCCCCN(C)Cc2ccccc2)c(C)c1`, the IC50 entry was “inactive”.
As to `Cc1ccc(Nc2n[nH]c(=S)s2)cc1F`, the IC50 is 50.3 µM (active).
Same read-out and setting: for `Cc1ccc(N2C(S)=C(C#N)C(=O)NC23CCCCC3)cc1` the value was “inactive”; for `CCn1c(=S)[nH]c2c(=O)n(C)c(=O)n(C)c21`, 18.9 µM (active); for `CCOc1cc(/C=N/Nc2ncnc(Cl)c2N)ccc1O`, 30.7 µM (active).
For `CCCS(=O)(=O)N1CCN(Cc2ccco2)CC1`, the IC50 entry is “inactive”.
As for `CC(C)Oc1ccc(OCCn2c(=S)[nH]c3c(N)ncnc32)cc1`, the IC50 is 76.4 µM (active).
Still for that read-out and setting: the same measure for `CCOc1cc(/C=C2\SC(N3CCCC(C)C3)=NC2=O)ccc1O` (stereo not given): 33.4 µM (active).
Take `COc1ccc(NCC(O)Cn2c(C)c(C)c3ccccc32)cc1` (stereo not given): the IC50 was 66.8 µM (active).
Take `CN=c1scc(C)n1/N=C/c1cc(Br)c(O)c(OC)c1`: the IC50 is 12.6 µM (active).

Values taken from PubChem BioAssay AID624351 (Southern Research Specialized Biocontainment Screening …, 2012).
